An excerpt weighted towards active compounds, which were near 21% of everything screened.
ClpP mod – qHTS Assay for Activators of ClpP; ATP-dependent Clp protease proteolytic subunit (Bacillus subtilis (strain 168)), P80244; Potency, µM (titrated, usually from 57.5 µM); actives 1.9% (n = 340,000); purified B. subtilis ClpP, FRET peptide cleavage, 20 min; active = well fitted falling curve with a large enough effect; inconclusive = small, poorly fitted or top-dose-only effect; inactive = no such curve, though single readings can be large or run the other way; also: the source files actives as falling curves though it sought activators and does not explain the sign; nearly all actives have a fitted effect of over 65% in size
Target sequence (P80244 whole entry, looked up): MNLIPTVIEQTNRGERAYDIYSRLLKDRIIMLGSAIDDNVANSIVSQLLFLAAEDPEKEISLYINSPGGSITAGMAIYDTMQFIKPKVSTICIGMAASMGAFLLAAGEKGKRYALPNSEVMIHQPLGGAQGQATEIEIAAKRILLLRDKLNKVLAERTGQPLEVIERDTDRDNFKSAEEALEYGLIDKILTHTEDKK
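Buffer: 100 mM Tris/HCl pH8, 100 mM KCl, 0.05% low protease BSA, 2.5% glycerol, 0.01% Tween-20. ClpP 10 microg/mL final; 20 min RT; delta FRET normalized to ADEP and DMSO controls.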
DT40 TDP1 CPT – growth inhibition of DT40 Tdp1-/-;hTDP1 cells with camptothecin (screen for TDP1 inhibitors) | chicken DT40 Tdp1-/-;hTDP1 cells + 20 nM CPT, ATP luminescence, 48 h | Potency, µM (highest dose often 46.2 µM), usual class: inhibitors | actives 12% (n = 420,000) | AID 686979; also: nearly all actives have a fitted effect of over 55% in size
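Chicken DT40 Tdp1-/- cells complemented with human TDP1, 400 cells/well, exposed to compounds plus 20 nM camptothecin for at least 48 h at 37 C; viability read as ATP content by CellTiter-Glo luminescence.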
TDP1 cell noCPT – qHTS for Inhibitors of human tyrosyl-DNA phosphodiesterase 1 (TDP1): qHTS in cells in absence of CPT; DT40 Tdp1-/- hTDP1 cells, no CPT, ATP luminescence, 48 h; Potency, µM (top dose mostly 46.2 µM), hits mostly inhibitors; actives 15% (n = 420,000); AID 686978, 2013; also: nearly all actives have a fitted effect of over 55% in size
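Stably hTDP1-transfected Tdp1-null chicken DT40 cells were treated with library compounds minus camptothecin and grown for at least 48 hr at 37 °C, after which cellular ATP was quantified by luminescence.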
D3 antag – antagonists of human D3 dopamine receptor | max response, negative = inhibition, % | P35462 | actives 2.5% (n = 360,000) | AID 652054 | D3R cells, DiscoveRx beta-arrestin luminescence, antagonist mode; hits give low values; in the data active = max response below about -50%; inconclusive = no clear call, values can overlap the other calls
Target sequence (P35462 whole entry, looked up): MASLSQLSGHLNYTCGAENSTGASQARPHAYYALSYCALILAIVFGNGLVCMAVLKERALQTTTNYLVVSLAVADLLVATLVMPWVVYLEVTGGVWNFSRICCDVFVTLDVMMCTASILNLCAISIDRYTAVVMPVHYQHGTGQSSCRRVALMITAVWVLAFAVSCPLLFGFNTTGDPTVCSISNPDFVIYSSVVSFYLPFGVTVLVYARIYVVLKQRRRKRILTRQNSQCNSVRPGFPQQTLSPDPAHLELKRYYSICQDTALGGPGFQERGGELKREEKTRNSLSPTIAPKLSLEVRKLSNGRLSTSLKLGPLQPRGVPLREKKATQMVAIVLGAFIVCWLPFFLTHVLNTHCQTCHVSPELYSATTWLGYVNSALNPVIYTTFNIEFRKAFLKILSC
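Cells plated overnight at 1500 cells/well, then exposed to library compounds with dopamine controls for 90 minutes at 37 degrees C. DiscoveRx reagent added for 30–60 minutes at room temperature; luminescence read, quantitative HTS format.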
DRD3 agonist – D3 dopamine receptor (human) agonism; P35462; D3R DiscoveRx beta-arrestin cells, luminescence, 90 min; max activation, %; actives 0.58% (n = 410,000); in the data active = max activation above about 30%
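Cells at 1500/well, incubated overnight, then treated with pinned compounds (dopamine as control) for 90 min at 37 degrees C. DiscoveRx reagent added for 30 - 60 minutes at room temperature; luminescence read.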
IL-1B inflam inh – blocks inflammasome-driven IL-1 beta release; THP-1 LPS/ATP IL-1B secretion, AlphaLISA, 16 h; hits give low values; activity change, % at 57.5 µM; actives 4.7% (n = 360,000); in the data active = activity change below about -50%; inconclusive = mostly about -30% to -49%
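Secreted IL-1B measured by AlphaLISA bead assay after 16 h compound exposure of THP-1 cells; compounds (final up to 57.5 uM) added 1 h before LPS (250 ng/mL) and ATP (1.25 mM) stimulation; lower signal means less secretion.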
A number is an active result; i = inactive; ? = inconclusive; nt = not tested or not shown; [ ] = remark or other dose. Unless noted, calls follow the shape of the dose curve; as a rule, active = well fitted inhibition curve with a large enough effect; inconclusive = small, poorly fitted or top-dose-only effect; inactive = flat fitted curve, though single readings scatter.

SMILES | ClpP mod | DT40 TDP1 CPT | TDP1 cell noCPT | D3 antag | DRD3 agonist | IL-1B inflam inh
C=C1CCN([C@@H](Cc2ccccc2)C(=O)NCc2ccc(Cl)cc2)S(=O)(=O)c2ccccc21 | i | ? | 21µM | -56 | i | i
COc1cc(NC(=O)c2ccccc2Cl)c(OC)cc1NC(=O)CN1CCOCC1 | i | ? | ? | i | i | -74
COCCCn1c(=N)c(C(N)=S)cc2c(=O)n3cccc(C)c3nc21 | nt | 18µM | 23µM | i | i | -68
COC(=O)COc1ccc(/C=N/NC(=O)CN(c2ccccc2OC)S(=O)(=O)c2ccccc2)cc1 | nt | ? | ? | i | i | -96
Fc1ccc(/C=C\c2nccc3c2[nH]c2ccccc23)cc1 | i | ? | ? | i | i | -78
CCc1nc2ccc(C(=O)Nc3ccc(NC(C)=O)cc3)cn2c1N(C)CCC(C)C | i | ? | 21µM | i | i | i
Cc1cc2nc(SCC(=O)Nc3nonc3C)c3c(c2cc1C)CCCC3 | i | i | i | i | i | i
Cc1ccc(C(=O)NCCSc2c(C)[nH]c3ccccc23)cc1[N+](=O)[O-] | i | 10.3µM | 20.6µM | i | i | i
CC(=O)c1cccc(NS(=O)(=O)c2ccc(C(=O)Nc3ccccc3)cc2)c1 | i | 18µM | 12µM | i | i | i
COc1cccc(CN2CC(C(=O)NCCCn3ccnc3C)CCC2=O)c1 (stereo not drawn) | i | i | i | i | i | i
Cc1ccc(C)c(-c2nnc(NC(=O)Cc3ccc(F)cc3)o2)c1 | i | 12µM | 10µM | i | i | i
COCCNC(=O)CN(CCc1ccccc1)S(=O)(=O)c1ccc(Br)cc1 | nt | i | i | i | i | i
CCc1nn(CC(=O)N(C)Cc2ccccc2)c(=O)c2cc3sccc3n12 | i | ? | ? | nt | i | nt
COc1ccc(OC)c(NC(=S)NCCC(c2ccccc2)c2ccccc2)c1 | i | ? | 15µM | i | i | i
CCOC(=O)c1c(C)[nH]c(C2=NNC(=Nc3ccccc3)SC2)c1C | i | 13µM | 9.2µM | i | i | -67
Cc1ccc(C(C)C)cc1OCC(=O)NNC(=O)Nc1ccccc1 | nt | ? | ? | i | i | i
Cc1ccc2c(c1)cc1c(=O)n(Cc3cccc(Cl)c3)nc(C)n12 | i | ? | ? | nt | i | nt
COc1cc(C=CC(=O)N2CCN(CC(=O)N3CCCC3)CC2)cc(OC)c1OC | i | i | i | i | i | i
COc1ccccc1NS(=O)(=O)c1ccc(C(=O)NCc2ccncc2)cc1 | i | i | i | i | i | i
CC(C)(C)C(=O)/C(=C/c1ccncc1)n1cncn1 | i | 3.26µM | 1.64µM | -55.8 | i | -97.6
Cc1cc(C)c(NC(=O)COC(=O)c2cc([N+](=O)[O-])ccc2N2CCOCC2)c(C)c1 | i | i | i | i | i | i
Cc1ccc(C(=O)N/N=C/C2=Cc3ccccc3OC2C)cc1 (stereo not drawn) | i | ? | 14.6µM | i | i | i
CCc1ccc2c(c1)C(=O)C(=O)N2CCS(=O)(=O)c1ccccc1 | i | 2.9µM | 2.6µM | i | i | i
O=C(NCc1cccnc1)c1nc(-c2ccccc2)n(-c2ccccc2)n1 | ? | ? | i | i | i | i
O=C(NCCS(=O)(=O)NCCCc1ccccc1)c1ccccc1 | nt | i | i | i | i | i
SMILES | ClpP mod | DT40 TDP1 CPT | TDP1 cell noCPT | D3 antag | DRD3 agonist | IL-1B inflam inh
NC(=O)CC(NC(=O)Cc1cccc2ccccc12)c1ccc(NCc2ccc(F)cc2)c([N+](=O)[O-])c1 (stereo not drawn) | i | ? | ? | -59.7 | i | i
Cc1cc(C(=O)N2CCCC(N3CCN(c4ccccc4C)CC3)C2)nc(C)n1 (stereo not drawn) | i | i | i | i | i | i
COc1ccc(-c2cc3c(=O)n(CC(=O)NCCCN4CCN(Cc5ccccc5)CC4)ncn3n2)cc1 | i | 9.2µM | 5.17µM | -66.9 | i | i
CC(C)c1ccc(Nc2nnc(SCC(=O)NCC3CCCO3)s2)cc1 (stereo not drawn) | i | ? | 16µM | i | i | i
O=C(Cn1ccc2cc(S(=O)(=O)N3CCCC3)ccc21)NCc1ccc(Cl)cc1 | i | ? | i | nt | i | nt
O=C(COc1ccccc1[N+](=O)[O-])N1CCC(c2nc3ccccc3o2)CC1 | i | ? | 18µM | nt | i | nt
Cc1ccc2c(c1)c1c(c(=O)n(Cc3ccccc3)c(=O)n1CC(=O)Nc1ccccc1F)n2C | i | i | ? | nt | i | nt
CCOc1ccccc1C(=O)N(Cc1ccc(N(C)C)cc1)Cc1ccco1 | i | ? | 16.4µM | nt | i | nt
O=C(CSCc1cnn(-c2ccccc2)c1-n1cccc1)NCCN1CCOCC1 | i | i | i | i | i | i
CC(C)=NNc1ncnc2nc[nH]c12 | i | 21µM | 15µM | i | i | i
O=C(COC(=O)Cc1cccc(C(F)(F)F)c1)Nc1ccc2[nH]c(=O)[nH]c2c1 | i | i | i | i | i | i
CC(=O)Nc1sc(N/N=C\c2ccccc2Cl)nc1-c1cccs1 | i | 16.4µM | 18.4µM | i | i | i
COc1ccc(-c2nnc(OC)c3ccccc23)cc1 | i | i | ? | i | i | i
COc1cc(OC)c(NC(=O)c2c(C)oc3ncn(C)c(=O)c23)cc1Cl | i | i | i | nt | i | nt
CN(Cc1ccccc1)C(=O)c1cccc(NC(=O)Cc2cccc([N+](=O)[O-])c2)c1 | i | ? | 23µM | i | i | ?
Nc1c(C(=O)CSc2nnc(-c3ccccc3)o2)c(=O)[nH]c(=O)n1C1CC1 | i | ? | i | i | i | i
O=C(NCc1ccccc1OC(F)(F)F)C1CCC(=O)N(CCCN2CCOCC2)C1 (stereo not drawn) | i | i | i | i | i | i
CC(C)NC(=O)Nc1ccc2c(c1)C(=O)N([C@H](C)CO)C[C@@H](C)[C@@H](CN(C)C(=O)NC1CCCCC1)O2 | i | i | i | i | i | i
CC(C)C[C@H](NC(=O)c1nc[nH]c1C(=O)NC1CCN(C(=O)OC(C)(C)C)CC1)C(=O)OC(C)(C)C | i | ? | 18µM | i | i | i
Cc1cccnc1Nc1nc(-c2ccc(O)cc2)cs1 | i | i | i | i | i | ?
CC(=O)c1sc2nc(C)c3c(c2c1N)CCCC3 | nt | i | ? | i | i | nt
COc1cc(OC)c(OC)cc1/C=C1\Oc2cc(OS(C)(=O)=O)ccc2C1=O | nt | i | i | i | i | i
O=C(NC1CCCC1)c1cn(C2CCCN(Cc3ccc4c(c3)OCCO4)C2)nn1 (stereo not drawn) | nt | ? | i | nt | nt | nt
CC(C)NC(=O)CS(=O)(=O)c1ccccc1 | i | i | i | i | i | i
CCOc1cnc(-c2ccc(OC)cc2)o1 | 25µM | i | i | i | i | i
NNC(=O)C1=NOC2COC3(CCN(c4ncccn4)CC3)OCC12 (stereo not drawn) | nt | i | ? | i | i | i

Source: PubChem (National Center for Advancing Translational Sciences (NCATS))
